NadD inh = inhibitors of S. aureus NadD, primary screen, biochemical, colorimetric, uHTS; Nicotinate-nucleotide adenylyltransferase NadD (Staphylococcus aureus N315); purified NadD enzyme, colorimetric absorbance read-out; inhibition, % at 20 µM; 360,000 tested, 0.78% active; in the data active = inhibition above about 26%
rCAG binder = binders of r(CAG) RNA repeats, primary screen, biochemical, fluorescence; r(CAG) RNA repeat, TO-PRO-1 dye displacement fluorescence; inhibition, % at 3 µM; 370,000 tested, 1.3% active; AID 651821, 2012;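 active = inhibition above the plate cutoff, the mean of all test compounds on that plate plus 3 SD, cut at about 35% in these data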;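 note: 0% = DMSO alone and 100% = 100 µM mitoxantrone as full dye displacement; higher means more dye released from RNA so lower well fluorescence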
NR3A LBD binder = binders of NR3A ligand-binding domain, primary screen, biophysical, differential scanning fluorimetry, uHTS; NR3A LBD differential scanning fluorimetry, Tm shift; 0% = protein alone, 100% = glycine-bound protein; Glutamate receptor ionotropic, NMDA 3A (GRIN3A) ligand-binding domain; 340,000 tested, 2.5% active; AID 1259313, 2017; Tm shift relative to glycine control, % at 25 µM;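 active = melting temperature shift of at least 10% of the positive control shift, at one fixed dose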
FAS TE block = FAS thioesterase domain inhibitors, primary screen, biochemical, fluorescence intensity, uHTS. recombinant FAS-TE, OMFH fluorogenic substrate, fluorescence endpoint. AID 602261, 2012. inhibition, % at 15 µM. 360,000 tested, 0.67% active;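 active = compounds whose normalised, plate-corrected inhibition of enzyme fluorescence in the single-dose primary screen is 50% or more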;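 note: 0% = DMSO with enzyme and 100% = substrate without enzyme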
The depositor's hits bear a star; . = no result given. Shown are actives, neighbours in structure and some others; about 4.3% of the full set was active somewhere.

SMILES	NadD inh	rCAG binder	NR3A LBD binder	FAS TE block
COc1ccc(-c2oc(=O)c3cc(OC)c(OC)cc3c2C#CC2(O)CCCCC2)cc1	-12	5	13*	-8
O=C(NCCc1cccc(F)c1)c1cc2ccccn2n1	.	0	.	.
CCOc1cc(/C=N/NC(=O)c2nnn(-c3nonc3N)c2C)ccc1OCc1ccc(F)cc1	14	1	15*	-6
CC(=O)N1CCN(C(=O)CN2C(=O)CC(C)(C)S(=O)(=O)c3ccccc32)CC1	.	6	.	.
O=S(=O)(Nc1ccc(S(=O)(=O)N2CCOCC2)cc1)c1ccccc1	6	5	10*	-6
CSC1=NC2(CC(c3ccccc3)Oc3cc(O)ccc32)CC(C)(C)N1 (stereo unspecified)	-3	-5	11*	-1
Cc1cc(-c2nn(-c3ccccc3)cc2/C=C2\SC(N)=NC2=O)ccc1OC(C)C	35*	7	0	10
Cc1c(N(C)C(=O)C23CC4CC(CC(C4)C2)C3)c(=O)n(-c2ccccc2)n1C	-4	-9	11*	-3
CCOC(=O)c1ccc(NC(=O)c2ccc(NS(C)(=O)=O)cc2)cc1	-4	8	16*	-8
COc1ccc(NC(=S)NC(NC(=O)c2cccc(C)c2)C(Cl)(Cl)Cl)c([N+](=O)[O-])c1 (stereo unspecified)	5	23	10*	15
CCCCNC(=O)C[C@H]1C[C@@]2(C(=O)OC)C(=C[C@H](C(C)C)O[C@@H]2C2CC2)N(CCC2=CCCCC2)C1=O	.	-3	.	.
CCOC(=O)CSc1ncc(-c2ccccc2)nn1	0	-3	37*	1
Cc1ccccc1N1CCN(C(=O)NCc2cccc(Cl)c2)CC1	-3	-1	0	14
O=C(CCNC(=O)c1ccc([N+](=O)[O-])cc1)NCC1COc2ccccc2O1 (stereo unspecified)	-1	-2	3	42
CCOc1ccc(S(=O)(=O)Nc2ccc(C(=O)N/N=C(\C)c3ccc(-n4ccnc4)cc3)cc2)cc1	42*	13	-9	3
O=C(c1cc(COc2ccc(F)cc2Cl)on1)N1CCCCCC1	-4	-6	15*	14
NS(=O)(=O)c1ccc(CCNC(=O)c2cc(-c3cc(Cl)ccc3O)n[nH]2)cc1	-2	13	25*	-2
COCCCN1C(=O)[C@H](CC(=O)NCc2cccc(C(F)(F)F)c2)[C@]2(C(=O)OC)CCCCC=C12	.	0	.	.
COC(=O)C1=C(C)N(Cc2ccc(C(F)(F)F)cc2)C(=NCc2ccc(C(F)(F)F)cc2)NC1c1ccc(F)cc1 (stereo unspecified)	.	5	.	.
O=S(=O)(O)c1cccc2c(N=Nc3ccc(O)c4ncccc34)cccc12	-3	.	1	75*
Cc1ccc2c(c1)N(CCCC(=O)N(C)Cc1ccccc1F)C(=O)CO2	.	-1	.	.
S=C(NCCCc1ccccc1)Nc1ccccc1Cl	-6	7	18*	35
Cc1sc(NC(=O)C2CCCCC2C(=O)O)c(C(N)=O)c1-c1ccccc1 (stereo unspecified)	6	15	-1	-7
C=CCN1[C@H](C#N)[C@@H](c2ccc(C#Cc3ccccc3OC)cc2)[C@H]1CO	.	7	.	.
Cc1cc(O)cc(=O)n1-c1cc(C(F)(F)F)cc(C(F)(F)F)c1	.	0	.	.
SMILES	NadD inh	rCAG binder	NR3A LBD binder	FAS TE block
CCCC(=O)Nc1ccc(Nc2ccccc2)cc1	-1	-2	10*	-4
Cc1n[nH]c(C)c1S(=O)(=O)NC(C)Cc1ccccn1 (stereo unspecified)	.	4	.	.
N#Cc1ccc(NC(=O)Nc2cccc(C#N)c2)cc1	-7	5	26*	9
O=C(Nc1ccc(F)cc1)OCc1cn(Cc2cccc(F)c2)nn1	.	3	.	.
Cc1cc(C(=O)c2ccccc2)cc(C)c1O	-4	1	3	4
O=C(Nc1ccc(S(=O)(=O)N2CCOCC2)cc1)c1ccc(Cl)s1	-4	11	35*	13
Cc1ccccc1NC(c1cccc(Cl)c1)c1nnnn1C1CCCCC1 (stereo unspecified)	-7	-1	13*	-4
COc1ccc(NC(=O)NC[C@@H]2CC[C@@H](Cc3ccc(-c4ccccc4)cc3)O2)cc1	-4	5	11*	10
Cc1ccc(S(=O)(=O)n2ccc3c(OCCOCCNCc4ccc(F)cc4)cccc32)cc1	0	5	-12	18
Cc1cc(/C=C(/C#N)c2nc3ccccc3[nH]2)c(C)n1-c1cccc([N+](=O)[O-])c1	41*	17	-11	20
O=[N+]([O-])c1ccc(N=Nc2ccc(O)c3ccccc23)cc1	19	.	20*	-11
CCCCNC(=O)C[C@@H]1C(=O)N(CCc2ccc(Cl)cc2)C2=CCCCC[C@]21C(=O)OC	.	4	.	.
COc1cc(C(NC(=O)C(F)(F)F)C2CCCC=C2c2ccccc2)cc(OC)c1OC (stereo unspecified)	.	4	.	.
CC(C)(C)N/N=C1\CC(c2ccccc2)Oc2ccccc21 (stereo unspecified)	2	-1	5	50
COc1cc(NS(=O)(=O)c2ccc(N/C=C\C(=O)c3ccc(C)cc3)cc2)nc(OC)n1	3	17	-8	-6
Cc1ccc(CCNC(=O)C2CCC(CNc3c(N4CCCC4)c(=O)c3=O)CC2)cc1 (stereo unspecified)	0	0	17*	-1
COc1cc(-c2oc3cc(O)cc(O)c3c(=O)c2O[C@@H]2O[C@H](COC3O[C@@H](C)[C@H](O)[C@@H](O)[C@H]3O)[C@@H](O)[C@H](O)[C@H]2O)ccc1O (stereo partly specified)	-1	0	13*	-15
CCc1ccc(S(=O)(=O)/N=C2/C=C(Sc3ncn[nH]3)C(=O)c3ccccc32)cc1	71*	.	-12	29
Nc1[nH]c(C(=O)c2ccccc2)c(-c2ccc(Cl)cc2F)c1C(=O)NCCc1c[nH]c2ccccc12	.	12	.	.
CC(=O)c1ccc(NC(=O)COc2ccccc2C(=O)Nc2ccc(C)cn2)cc1	3	1	2	-4
O=C1c2[nH]nc(-c3ccccc3)c2C(c2ccc(F)cc2)N1Cc1ccccc1 (stereo unspecified)	.	6	.	.
O=S1(=O)c2c(cccc2N2CC[C@H](O)C2)OCCCN1C1CC1	.	5	.	.
COC(=O)[C@]12C[C@H](CC(=O)NCC34CC5CC(CC(C5)C3)C4)C(=O)N(CCc3ccc(OC)c(OC)c3)C1=C[C@H](C1CCCC1)O[C@@H]2C	.	5	.	.
Cc1ccc(S(=O)(=O)Nc2cc3c(C(=O)Nc4ccccc4)c(C)oc3c3ccccc23)cc1	23	27	12*	38
CN(C)[C@@H]1CCN(c2ccc3c(c2)O[C@H]2CCN(C2)S3(=O)=O)C1	.	2	.	.
SMILES	NadD inh	rCAG binder	NR3A LBD binder	FAS TE block
c1ccc(-c2csc(Nc3cccnc3)n2)cc1	-3	5	-4	10
C#CCOCCOCCOCCNc1nc(N2CCN(C(=O)CCCCCCCCCCNC(=O)[C@H](CCCCN)n3cc(C[C@@H](C)CC)nn3)CC2)nc(N2CCN(C(=O)CCCCCCCCCCNC(=O)[C@@H]([C@H](C)O)n3cc(C)nn3)CC2)n1	43*	.	11*	-152
C[C@H]1CNC(=O)c2c(C(=O)N3CCN(c4ccccc4)CC3)ncn21	.	4	.	.
C#CCOCCOCCOCCNc1nc(N2CCOCC2)nc(N2CCN(C(=O)[C@H](Cc3cc4ccccc4[nH]3)n3cc([C@@H](N)C(C)CC)nn3)CC2)n1 (stereo partly specified)	5	-4	2	-7
CCOc1ccc(-n2c(SCC(=O)Nc3ccccc3-c3ccccc3)nnc2-c2ccccc2)cc1	.	5	.	.
CC(=O)CC[C@@H]1CC[C@]2(CCCN(C(=O)c3ccccc3)C2)O1	.	0	.	.
O=C(Nc1cccs1)Nc1ccc(Br)cc1F	-6	7	21*	10
CN1CCCN(S(=O)(=O)c2ccc3c(c2)n(C)c(=O)c(=O)n3C)CC1	.	4	.	.

Screens as filed in PubChem BioAssay.
